p53 reactivation: qHTS assay for re-activators of p53 using a Luc reporter | H1299 p53-A138V BP100-luciferase reporter, luminescence, 24 h | Potency, µM (series often up to 92.2 µM), without a hit: top-dose activity change, positive = activation, most hits filed as activators | 0.063% of 320,000 active | AID 504706, 2011; further: % of control where 0% means no effect; nearly all actives have a fitted effect of over 45% in size
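p53-null H1299 cells stably carrying temperature-sensitive p53-A138V and a BP100-luciferase reporter were pinned with compounds (4-point, 1:5 series) and held 24 hrs at 37 deg C. Luminescence was read 10 min after detection reagent.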
SMN2 splice enh: qHTS Assay for Enhancers of SMN2 Splice Variant Expression | HEK293 SMN2-luciferase splicing reporter, luminescence, 30-36 h | Potency, µM (titrated, usually from 46.1 µM), inactives show top-dose activity change, positive = activation, hits mostly activators | 2.8% of 210,000 active | AID 1458, 2008; further: % of control where 0% means no effect; nearly all actives have a fitted effect of over 55% in size
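HEK293 cells carry an SMN2 minigene-luciferase reporter in which exon 7 inclusion puts luciferase in frame. Cells were seeded at 2000 cells/well, attached for 10-12 hours, then exposed to compounds for 30-36 hours at 37C before ONE-Glo luminescence.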
NPC1 promoter act: qHTS Assay for NPC1 Promoter Activators. Huh7 NPC1 promoter luciferase reporter, 24 h. Potency, µM (top dose mostly 9.22 µM), without a hit: at the highest dose activation, hits mostly activators. 2.4% of 320,000 active. AID 485313, 2010; further: % of control where 0% means no effect; nearly all actives have a fitted effect of over 60% in size
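Luminescence from an NPC1 promoter-driven luciferase reporter in stably transfected Huh7 cells was measured after 24 h compound treatment at 37 °C, followed by 10 min ambient incubation with luciferase detection reagent.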
FLuc counter: qHTS profiling assay for firefly luciferase inhibitor/activator using purifed enzyme and Km concentrations of substrates (counterscreen for miR-21 project); Luciferin 4-monooxygenase (Photinus pyralis), P08659; purified FLuc, Km substrates, luminescence inhibition; Potency, µM (top dose mostly 57.5 µM), for the others: at the highest dose activity change, negative = inhibition, usual class: inhibitors; 6.9% of 360,000 active;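 further: plate controls were vehicle for no effect and reference inhibitor for full effect; nearly all actives have a fitted effect of over 55% in size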
Target sequence (P08659 whole entry, looked up): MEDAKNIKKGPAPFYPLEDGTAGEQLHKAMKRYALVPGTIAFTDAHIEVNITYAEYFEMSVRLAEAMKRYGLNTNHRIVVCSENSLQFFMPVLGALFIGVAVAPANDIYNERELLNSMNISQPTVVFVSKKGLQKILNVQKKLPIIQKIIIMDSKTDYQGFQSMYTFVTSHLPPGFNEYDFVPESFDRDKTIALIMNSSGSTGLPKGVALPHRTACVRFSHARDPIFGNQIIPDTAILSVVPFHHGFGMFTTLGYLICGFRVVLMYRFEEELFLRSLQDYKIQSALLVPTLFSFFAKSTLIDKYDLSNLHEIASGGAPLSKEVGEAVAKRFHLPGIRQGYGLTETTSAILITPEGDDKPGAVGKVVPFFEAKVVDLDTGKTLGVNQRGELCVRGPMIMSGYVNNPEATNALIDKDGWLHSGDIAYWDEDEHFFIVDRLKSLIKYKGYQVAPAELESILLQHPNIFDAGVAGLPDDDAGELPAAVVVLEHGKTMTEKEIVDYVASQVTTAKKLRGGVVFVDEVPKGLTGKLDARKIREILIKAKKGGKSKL
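Purified P. pyralis luciferase (10nM final) with 10uM D-luciferin and 10uM ATP (Km levels) in 50mM Tris acetate pH 7.5, 10mM Mg acetate, 0.01% Tween-20, 0.05% BSA; qHTS 6-point titration, ~60 µM downward; luminescence read.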
Rab9 promoter act: qHTS Assay for Rab9 Promoter Activators; Huh7 Rab9 promoter-luciferase reporter, luminescence, 24 h; Potency, µM (doses to about 9.22 µM), without a hit: top-dose activation, negative = inhibition, usual class: activators; 2.8% of 320,000 active; AID 485297, 2010; further: % of control where 0% means no effect; nearly all actives have a fitted effect of over 60% in size
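Luminescence from Amplite-detected luciferase (10 minutes, ambient) reports Rab9 promoter activation. Before that, stable Rab9-luciferase Huh7 cells (1500/well, reduced-serum OP-MEM I plus 10% FBS) were exposed to compound for 24 hours at 37C.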
ELG1 genotoxic: qHTS screen for small molecules that induce genotoxicity in human embryonic kidney (HEK293T) cells expressing luciferase-tagged ELG1; Potency, µM (doses to about 46 µM), for inactives: at the top dose activity change, positive = activation, usual class: activators; HEK293T ELG1-luciferase reporter, luminescence, 16 h; 1.3% of 330,000 active; further: % of control where 0% means no effect; nearly all actives have a fitted effect of over 60% in size
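Genotoxic stress is detected as increased luminescence from luciferase-tagged ELG1 in HEK293T cells, measured with ONE-Glo after a 16 hr treatment at 37 °C.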
Starred values were filed as active, the others as inactive; ? = inconclusive; nt = no result given; [ ] = dose if it differs, or a comment. This is a sample that favours compounds with a hit; in the whole collection about 7.3% have one here. The call rests on the fitted dose curve; in most records, active means well fitted curve in the direction sought with a large enough effect; inconclusive means small, poorly fitted or top-dose-only effect, or another doubt; inactive means no such curve, though single readings can be large; an effect the other way counts as inactive or inconclusive. Potency means the concentration at half of the fitted maximal effect.

SMILES	p53 reactivation	SMN2 splice enh	NPC1 promoter act	FLuc counter	Rab9 promoter act	ELG1 genotoxic
CCC(CC)C(=O)N1CCCC(c2nc(-c3cccs3)no2)C1 (configuration not stated)	18%	14%	11%	2%[2.3 µM]	4%	-5%
Cc1ccc(C=C2C(=O)c3ccccc3C2=O)s1	?	16%	1%	0.85µM*	9%	?
CCOC(=O)N1CCc2c(sc(NC(=O)C3COc4ccccc4O3)c2C(N)=O)C1 (configuration not stated)	10%	nt	18%	4%	12%	-11%
CCOc1ccc(CNC(=O)C2Cc3cc(S(=O)(=O)N4CCCCCC4)ccc3N2C(C)=O)cc1 (configuration not stated)	nt	10%	nt	-1%	nt	nt
O=P(O)(CCP(=O)(O)c1ccccc1)c1ccccc1	nt	11%[9.22 µM]	nt	nt	nt	nt
CCOC(=O)c1cnc2c([N+](=O)[O-])cnn2c1C	-4%	10%	8%	-4%	-1%	-2%
Cc1ccc(OCC(=O)Nc2ccc3nc(SCC(=O)N4CCOCC4)sc3c2)cc1C	nt	nt	nt	1%	nt	nt
O=C(Cn1nnc2ccccc21)OCC(=O)c1ccc(Cl)cc1	2%	nt	-3%	?	1%	0%
Cc1c(Cl)cccc1NC(=O)C(C)N(c1ccccc1)S(C)(=O)=O (configuration not stated)	nt	-6%	nt	-9%	nt	nt
Cn1c(-c2ccc3nc(N)sc3c2)nc2cc(N)ccc21	11%	7%	?	21µM*	23%	?
Cc1oc2cc3oc(=O)c(CCC(=O)N(C)CC(=O)O)c(C)c3cc2c1C	5%	nt	-4%	7.6µM*	-7%	1%
c1ccc(-c2csc(N3CCN(c4ccccn4)CC3)n2)cc1	27%	-28%	?	11µM*	?	-14%
CCOc1ccc(-c2cc(C(=O)N3CCN(c4ccc(C)cc4)C(C)C3)c3ccccc3n2)cc1 (configuration not stated)	nt	nt	nt	4.8µM*	nt	nt
CC(=O)Oc1ccc(C(=O)Cc2ccc3ccccc3n2)c(O)c1C	?	?	?	5.4µM*	?	?
Cc1ccc2c(c1)COc1c3ccc(C(=O)NC(C)C)cc3nn1-2	?	nt	1.6µM*	3µM*	?	?
Cc1ccc(NC(=O)CC2CCCC2)c(Br)c1	?	nt	?	15µM*	?	?
CCCC(=O)N1CCN(c2ccc(NC(=O)c3ccc([N+](=O)[O-])o3)cc2Cl)CC1	-11%	-48%	-17%	4%	-3%	-10%
Cc1sc2ncnc(N3CCC(C(=O)Nc4ccc(Br)cc4Br)CC3)c2c1C	-3%	nt	-5%	5%	-3%	-10%
Cc1ccccc1CNC(=O)Nc1cccs1	5%	15%	29%	21µM*	25%	8%
O=C(Nc1ccc2c(c1)OCCO2)c1cc2ccccc2o1	?	1.3µM*	0.89µM*	1.1µM*	0.45µM*	?
CC(C)c1cnc2c(c1SCc1ccc([N+](=O)[O-])cc1)c(=O)n(C)c(=O)n2C	nt	nt	nt	1%	nt	nt
C=CCc1cccc2cc(C(=O)Nc3ccccc3C(=O)O)c(=O)oc12	0%	-16%	-9%	?	0%	-9%
C=CCNC(=O)c1cc2c(=O)n3ccccc3nc2s1	11%	nt	2.5µM*	17µM*	1.8µM*	?
CC(C)OCCOc1ccc2oc(-c3ccco3)cc(=O)c2c1	nt	nt	?	24µM*	?	8%
Cc1ccc(Nc2nc(-c3sc(C)nc3C)cs2)cc1	-8%	nt	-18%	12µM*	0%	18%
SMILES	p53 reactivation	SMN2 splice enh	NPC1 promoter act	FLuc counter	Rab9 promoter act	ELG1 genotoxic
CN(CC(=O)Nc1ccc(Cl)c(C(F)(F)F)c1)C(=O)c1cn2ccccc2n1	1%	nt	-5%	?	-1%	23µM*
O=C(COc1ccccc1F)Nc1ccc(OCc2cc(=O)n3ccccc3n2)cc1	nt	nt	nt	-9%	nt	nt
C/C=C/c1ccc(OCCOc2cc(C=O)ccc2OC)c(OC)c1	28%	16µM*	12%	13µM*	8%	15%
Cc1ccc(C(=O)Nc2cccc(C(=O)N/N=C/c3ccccc3F)c2)cc1	21%	nt	2µM*	5.4µM*	1.6µM*	?
CSc1nnc(C(C)c2ncc(C(F)(F)F)cc2Cl)n1C (configuration not stated)	0%	10%	-1%	0%	-34%	-2%
Cc1cc(NC(=O)c2cc(-c3ccc(Br)cc3)on2)nn1Cc1ccc(Cl)cc1	nt	-10%	nt	-5%	nt	nt
CC(=O)N(/N=C1\Sc2ccccc2C1=O)c1ccccc1C	25%	?	?	11µM*	3.2µM*	?
Cc1ccc(Nc2nnc(SCC(=O)Nc3ccccc3[N+](=O)[O-])s2)cc1	15%	3%	7%	?	5%	2%
O=C(Nc1ccccc1)OCCOc1ccccc1	?	?	4µM*	11µM*	0.89µM*	12µM*
Cc1ccc(NC(=O)C2CCN(C(=O)c3cnn(-c4ccccc4)c3-n3cccc3)CC2)cc1	nt	-59%	nt	-2%	nt	nt
O=C(NNC(=S)Nc1ccccc1)c1cccs1	?	10µM*	?	?	1.6µM*	?
COCCN(C(=O)c1ccccc1F)c1nc(-c2ccc(OC)cc2)cs1	-2%	nt	?	?	22%	10%
CC(=O)N(/N=C1\Sc2ccccc2C1=O)c1ccc(C)cc1C	19%	-68%	?	17µM*	23%	15µM*
CCCCc1nc2cc(C(=O)N3CCCC(COC)C3)ccc2o1 (configuration not stated)	?	nt	4µM*	17µM*	4µM*	?
CCOC(=O)c1ccc(NC(=O)Cn2nc(C)c3nn(-c4ccc(Cl)cc4)c(C)c3c2=O)cc1	nt	nt	nt	-16%	nt	nt
CN(C)C(=O)c1c(NC(=O)c2ccccc2)sc2c1CCC2	-22%	nt	8%	-4%	-1%	2%
O=C1/C(=C\c2ccc(Br)o2)SC(=Nc2ccccc2)N1c1ccccc1	-3%	-24%	1%	3%	0%	-1%
O=C(N/N=C/c1cccs1)c1cc(-c2ccncc2)nc2ccccc12	5%	-22%	-8%	?	-16%	5%
COc1cc2c(cc1OC)C1O[C@](CCCCN3C(=O)c4ccccc4C3=O)(C2)Oc2cc(C)n(Cc3ccccc3)c(=O)c21	nt	nt	2%[1.84 µM]	1%[11.5 µM]	-10%[1.84 µM]	nt
c1coc(-c2nnc(-c3ccco3)nn2)c1	22%	nt	?	17µM*	?	4%
C/C(=C\c1ccccc1)C(=O)NCCc1ccccc1	1%	11µM*	1.4µM*	3.4µM*	0.71µM*	4.6µM*
CCc1cccc(NC(=O)Nc2ccc3c(c2)OCO3)c1	8%	nt	9%	?	?	2%

Screening results from PubChem BioAssay.
